# Unmarked numbers belong to inactive results.
# Assays:
# Experiment in all cases: log2 ratio of Biotin-Ahx-Ub-VS probe labelling (fragment/DMSO); higher = less target engagement (more negative = stronger competition), active = hit call of the paper (q ≤ 0.05, log2 ratio ≤ -1)
# Conditions in all cases: compound concentration: 200 uM; treatment time: 3 h
# [1] = target: T1, ALG13 (UniProt Q9NP73)
# T1 sequence (whole entry): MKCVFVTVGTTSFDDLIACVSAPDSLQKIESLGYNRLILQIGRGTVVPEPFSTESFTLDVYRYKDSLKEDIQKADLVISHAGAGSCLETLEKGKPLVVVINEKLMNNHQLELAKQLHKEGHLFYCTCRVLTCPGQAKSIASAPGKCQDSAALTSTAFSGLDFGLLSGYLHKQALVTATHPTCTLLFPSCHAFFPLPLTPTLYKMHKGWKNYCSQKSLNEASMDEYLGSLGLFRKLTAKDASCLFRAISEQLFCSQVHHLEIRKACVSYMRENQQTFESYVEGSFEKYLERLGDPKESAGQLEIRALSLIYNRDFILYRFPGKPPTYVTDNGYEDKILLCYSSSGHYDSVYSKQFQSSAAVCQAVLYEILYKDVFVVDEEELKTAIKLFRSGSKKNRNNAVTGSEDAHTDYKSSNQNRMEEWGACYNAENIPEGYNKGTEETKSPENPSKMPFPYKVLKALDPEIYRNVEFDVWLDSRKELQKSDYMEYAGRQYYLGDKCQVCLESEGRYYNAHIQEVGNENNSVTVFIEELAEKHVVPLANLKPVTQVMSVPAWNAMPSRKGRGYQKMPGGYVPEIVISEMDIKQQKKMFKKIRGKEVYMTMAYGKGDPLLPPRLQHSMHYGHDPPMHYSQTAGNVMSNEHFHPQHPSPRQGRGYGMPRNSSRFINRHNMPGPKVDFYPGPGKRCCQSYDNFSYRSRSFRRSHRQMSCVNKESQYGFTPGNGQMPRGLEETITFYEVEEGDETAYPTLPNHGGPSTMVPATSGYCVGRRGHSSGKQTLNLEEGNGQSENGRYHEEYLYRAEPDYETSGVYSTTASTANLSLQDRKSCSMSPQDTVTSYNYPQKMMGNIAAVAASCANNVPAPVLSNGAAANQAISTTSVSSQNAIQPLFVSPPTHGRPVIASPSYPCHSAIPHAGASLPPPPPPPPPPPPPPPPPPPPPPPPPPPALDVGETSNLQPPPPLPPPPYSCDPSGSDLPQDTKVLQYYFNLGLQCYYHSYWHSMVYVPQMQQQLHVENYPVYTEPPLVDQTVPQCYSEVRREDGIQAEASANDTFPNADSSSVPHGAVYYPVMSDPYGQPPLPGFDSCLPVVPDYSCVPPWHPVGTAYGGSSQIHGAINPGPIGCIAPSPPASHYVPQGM
# Method in brief: (§1)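 Fragment (200 µM) or vehicle was incubated for 3 h with triplicate HEK293T lysate samples of 495 µg, which were then treated with Biotin-Ahx-Ub-VS at 0.5 µM final for 1 h. Labelled DUBs were enriched on NeutrAvidin, digested with LysC and trypsin, and analysed by diaPASEF LC-MS/MS. Values are average log2 fragment/vehicle ratios from an unpaired t-test on global-median-normalised Spectronaut label-free quantities, using proteins with ≥2 unique peptides.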
# [2] = target: ATXN3 (UniProt P54252)
# Method in brief: as §1
# [3] = target: T2, BAP1 (UniProt Q92560)
# T2 sequence (whole entry): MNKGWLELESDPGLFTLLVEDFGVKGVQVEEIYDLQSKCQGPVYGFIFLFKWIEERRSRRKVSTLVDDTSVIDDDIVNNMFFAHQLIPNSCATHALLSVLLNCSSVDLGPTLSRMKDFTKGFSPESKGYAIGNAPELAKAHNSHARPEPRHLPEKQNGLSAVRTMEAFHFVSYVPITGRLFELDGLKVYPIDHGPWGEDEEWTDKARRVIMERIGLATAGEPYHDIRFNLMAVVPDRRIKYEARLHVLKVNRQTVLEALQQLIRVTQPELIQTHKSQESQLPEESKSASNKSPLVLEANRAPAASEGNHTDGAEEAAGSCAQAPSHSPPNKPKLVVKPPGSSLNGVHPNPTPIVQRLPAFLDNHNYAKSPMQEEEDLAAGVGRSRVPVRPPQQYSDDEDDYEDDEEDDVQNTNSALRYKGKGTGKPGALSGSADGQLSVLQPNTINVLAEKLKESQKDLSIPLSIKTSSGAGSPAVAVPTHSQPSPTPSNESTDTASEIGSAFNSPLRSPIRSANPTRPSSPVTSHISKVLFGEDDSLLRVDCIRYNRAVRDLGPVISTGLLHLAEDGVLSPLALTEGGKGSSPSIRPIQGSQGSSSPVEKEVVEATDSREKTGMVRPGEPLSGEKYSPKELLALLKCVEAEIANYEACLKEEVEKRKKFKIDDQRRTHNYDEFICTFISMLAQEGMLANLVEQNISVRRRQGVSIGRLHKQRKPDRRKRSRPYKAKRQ
# Method in brief: as §1
# [4] = target: EIF3F (UniProt O00303)
# Method in brief: as §1
# [5] = target: EIF3H (UniProt O15372)
# Method in brief: as §1
# [6] = target: T3, FAM105A (UniProt Q9NUU6)
# T3 sequence (whole entry): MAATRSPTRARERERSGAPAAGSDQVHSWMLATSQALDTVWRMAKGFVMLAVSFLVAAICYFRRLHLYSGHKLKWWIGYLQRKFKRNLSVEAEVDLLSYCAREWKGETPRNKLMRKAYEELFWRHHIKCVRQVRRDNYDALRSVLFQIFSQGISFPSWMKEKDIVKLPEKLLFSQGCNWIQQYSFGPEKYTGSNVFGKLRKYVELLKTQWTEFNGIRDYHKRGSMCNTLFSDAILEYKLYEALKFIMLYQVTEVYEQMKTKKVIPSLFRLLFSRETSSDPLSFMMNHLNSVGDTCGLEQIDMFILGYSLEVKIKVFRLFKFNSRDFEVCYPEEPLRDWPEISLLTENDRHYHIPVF
# Method in brief: as §1
# [7] = target: OTUB1 (UniProt Q96FW1)
# Method in brief: as §1
# [8] = target: T4, OTUD4 (UniProt Q01804)
# T4 sequence (whole entry): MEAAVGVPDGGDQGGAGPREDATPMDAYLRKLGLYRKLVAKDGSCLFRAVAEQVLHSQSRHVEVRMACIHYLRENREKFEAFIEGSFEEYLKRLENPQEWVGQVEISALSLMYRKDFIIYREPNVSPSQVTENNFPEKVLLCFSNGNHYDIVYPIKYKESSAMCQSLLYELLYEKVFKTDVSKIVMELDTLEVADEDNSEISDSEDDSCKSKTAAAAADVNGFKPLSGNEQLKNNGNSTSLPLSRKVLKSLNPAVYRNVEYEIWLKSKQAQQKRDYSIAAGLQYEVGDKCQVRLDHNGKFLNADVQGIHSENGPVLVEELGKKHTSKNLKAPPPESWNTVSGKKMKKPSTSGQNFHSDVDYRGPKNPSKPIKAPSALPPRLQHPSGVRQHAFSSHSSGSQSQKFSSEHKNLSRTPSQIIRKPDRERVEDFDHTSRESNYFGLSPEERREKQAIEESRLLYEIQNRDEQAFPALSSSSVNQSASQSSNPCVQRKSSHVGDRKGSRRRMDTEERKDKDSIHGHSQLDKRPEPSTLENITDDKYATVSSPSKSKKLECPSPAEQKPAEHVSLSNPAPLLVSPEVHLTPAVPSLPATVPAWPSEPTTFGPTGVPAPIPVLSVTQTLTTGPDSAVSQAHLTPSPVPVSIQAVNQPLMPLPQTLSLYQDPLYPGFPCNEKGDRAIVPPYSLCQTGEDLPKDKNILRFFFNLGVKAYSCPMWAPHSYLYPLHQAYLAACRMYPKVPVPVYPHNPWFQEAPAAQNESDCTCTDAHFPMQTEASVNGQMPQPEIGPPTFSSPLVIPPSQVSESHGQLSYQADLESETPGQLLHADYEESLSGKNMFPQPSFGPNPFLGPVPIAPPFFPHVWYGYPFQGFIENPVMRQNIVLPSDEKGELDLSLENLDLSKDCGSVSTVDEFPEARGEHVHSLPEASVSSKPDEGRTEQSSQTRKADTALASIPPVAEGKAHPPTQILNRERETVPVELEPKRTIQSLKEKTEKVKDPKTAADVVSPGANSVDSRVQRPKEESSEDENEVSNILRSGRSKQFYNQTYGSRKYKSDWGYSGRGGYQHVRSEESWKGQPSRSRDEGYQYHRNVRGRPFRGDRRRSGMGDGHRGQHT
# Method in brief: as §1
# [9] = target: T5, OTUD5 (UniProt Q96G74)
# T5 sequence (whole entry): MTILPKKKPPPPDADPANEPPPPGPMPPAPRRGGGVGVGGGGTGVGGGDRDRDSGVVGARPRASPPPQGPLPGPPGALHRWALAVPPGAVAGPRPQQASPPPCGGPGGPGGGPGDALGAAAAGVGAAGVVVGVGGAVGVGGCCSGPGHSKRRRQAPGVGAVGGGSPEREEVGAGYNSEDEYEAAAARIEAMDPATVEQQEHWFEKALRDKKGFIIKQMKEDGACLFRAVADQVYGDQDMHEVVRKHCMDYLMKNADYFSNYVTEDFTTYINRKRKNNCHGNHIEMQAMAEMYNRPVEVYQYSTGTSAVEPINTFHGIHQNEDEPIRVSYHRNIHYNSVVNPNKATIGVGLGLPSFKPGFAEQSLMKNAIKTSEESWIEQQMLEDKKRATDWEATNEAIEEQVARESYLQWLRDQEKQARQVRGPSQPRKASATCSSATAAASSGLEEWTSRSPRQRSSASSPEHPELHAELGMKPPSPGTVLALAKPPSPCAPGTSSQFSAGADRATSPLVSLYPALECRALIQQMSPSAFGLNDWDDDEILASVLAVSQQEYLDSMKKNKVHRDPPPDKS
# Method in brief: as §1
# Sequence of ATXN3 (P54252 whole entry): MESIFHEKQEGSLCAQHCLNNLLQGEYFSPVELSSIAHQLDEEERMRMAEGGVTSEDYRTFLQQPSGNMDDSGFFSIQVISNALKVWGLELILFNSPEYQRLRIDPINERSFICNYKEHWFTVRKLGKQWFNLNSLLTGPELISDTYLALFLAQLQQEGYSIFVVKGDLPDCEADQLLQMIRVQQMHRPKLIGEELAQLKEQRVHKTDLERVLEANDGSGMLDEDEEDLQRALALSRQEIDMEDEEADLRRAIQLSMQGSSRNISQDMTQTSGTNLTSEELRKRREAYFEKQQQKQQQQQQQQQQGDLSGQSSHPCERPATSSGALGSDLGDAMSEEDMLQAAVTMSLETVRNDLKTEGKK
# Sequence of EIF3H (O15372 whole entry): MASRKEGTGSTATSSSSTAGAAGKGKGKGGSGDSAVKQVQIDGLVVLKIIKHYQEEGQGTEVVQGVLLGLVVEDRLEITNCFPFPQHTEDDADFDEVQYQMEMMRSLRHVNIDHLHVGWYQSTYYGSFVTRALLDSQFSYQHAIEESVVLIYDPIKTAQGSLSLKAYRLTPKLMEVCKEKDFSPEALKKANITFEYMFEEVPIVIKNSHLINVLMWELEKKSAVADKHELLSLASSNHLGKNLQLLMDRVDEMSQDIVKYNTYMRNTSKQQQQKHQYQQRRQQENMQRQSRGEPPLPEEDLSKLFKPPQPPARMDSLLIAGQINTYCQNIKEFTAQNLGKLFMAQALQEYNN
# Sequence of OTUB1 (Q96FW1 whole entry): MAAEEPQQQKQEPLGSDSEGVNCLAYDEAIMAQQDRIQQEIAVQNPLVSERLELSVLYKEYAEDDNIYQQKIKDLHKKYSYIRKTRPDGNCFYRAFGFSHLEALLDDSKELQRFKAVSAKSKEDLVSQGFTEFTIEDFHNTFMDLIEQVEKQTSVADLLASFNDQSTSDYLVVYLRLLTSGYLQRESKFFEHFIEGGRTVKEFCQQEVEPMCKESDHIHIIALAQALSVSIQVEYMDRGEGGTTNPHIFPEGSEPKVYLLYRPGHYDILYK
# Sequence of EIF3F (O00303 whole entry): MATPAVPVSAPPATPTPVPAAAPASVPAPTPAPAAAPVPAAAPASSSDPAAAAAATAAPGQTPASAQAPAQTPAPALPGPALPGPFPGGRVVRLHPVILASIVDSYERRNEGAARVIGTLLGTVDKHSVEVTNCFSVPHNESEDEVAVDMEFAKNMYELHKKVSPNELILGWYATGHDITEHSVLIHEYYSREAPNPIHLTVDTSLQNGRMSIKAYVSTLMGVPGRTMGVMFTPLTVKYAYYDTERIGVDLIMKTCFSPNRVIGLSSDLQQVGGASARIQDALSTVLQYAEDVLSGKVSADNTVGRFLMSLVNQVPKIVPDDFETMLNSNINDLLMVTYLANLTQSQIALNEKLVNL
smiles,measurement,setting,value
Cl.O=C(CCl)N1CCn2ncc(O)c2C1,log2 ratio of Biotin-Ahx-Ub-VS probe labelling,[1],0.326
same,log2 ratio of Biotin-Ahx-Ub-VS probe labelling,[2],-1.69 (active)
same,log2 ratio of Biotin-Ahx-Ub-VS probe labelling,[3],-2.39 (active)
same,log2 ratio of Biotin-Ahx-Ub-VS probe labelling,[4],-0.296
same,log2 ratio of Biotin-Ahx-Ub-VS probe labelling,[5],0.21
same,log2 ratio of Biotin-Ahx-Ub-VS probe labelling,[6],-0.377
same,log2 ratio of Biotin-Ahx-Ub-VS probe labelling,[7],-0.64
same,log2 ratio of Biotin-Ahx-Ub-VS probe labelling,[8],-0.808
same,log2 ratio of Biotin-Ahx-Ub-VS probe labelling,[9],-0.908
